# According to PubChem BioAssay (NCI):
# The panel holds about 83,000 compounds, 20% with a hit somewhere; the sample as a whole holds those more often.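 Percent growth is the endpoint: 0 to 100 indicates growth inhibition (40 means 60% inhibition), 0 means no net growth, and negative values indicate cell death.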 Values without a mark were called inactive. The source made the active and inactive calls. Rule for the calls: active = growth percent below 10; inactive = the rest.
# Tests used:
# Assay in all cases: NCI-60 one-dose screen, 48 h (100 = growth as untreated, 0 = no growth, -100 = all killed)
# Details in all cases: 10 µM
# HCT-15 colon = tested on: HCT-15 colon
# HT29 colon = tested on: HT29 colon
# SNB-75 CNS = tested on: SNB-75 CNS
# SNB-19 CNS = tested on: SNB-19 CNS
# U251 CNS = tested on: U251 CNS
# PC-3 prostate = tested on: PC-3 prostate
# SK-MEL-5 melanoma = tested on: SK-MEL-5 melanoma
# UACC-62 melanoma = tested on: UACC-62 melanoma
# LOX IMVI melanoma = tested on: LOX IMVI melanoma
# SK-MEL-28 melanoma = tested on: SK-MEL-28 melanoma
# SK-MEL-2 melanoma = tested on: SK-MEL-2 melanoma
# EKVX NSCLC = tested on: EKVX NSCLC
# SN12C renal = tested on: SN12C renal
# UO-31 renal = tested on: UO-31 renal
# TK-10 renal = tested on: TK-10 renal
# ACHN renal = tested on: ACHN renal
# CAKI-1 renal = tested on: CAKI-1 renal
# A498 renal = tested on: A498 renal
# MOLT-4 leukemia = tested on: MOLT-4 leukemia
# CCRF-CEM leukemia = tested on: CCRF-CEM leukemia
Structure (SMILES),growth (HCT-15 colon),growth (HT29 colon),growth (SNB-75 CNS) [%],growth (SNB-19 CNS) [%],growth (U251 CNS) [%],growth (PC-3 prostate),growth (SK-MEL-5 melanoma),growth (UACC-62 melanoma) [%],growth (LOX IMVI melanoma),growth (SK-MEL-28 melanoma),growth (SK-MEL-2 melanoma),growth (EKVX NSCLC) [%],growth (SN12C renal) [%],growth (UO-31 renal) [%],growth (TK-10 renal) [%],growth (ACHN renal) [%],growth (CAKI-1 renal) [%],growth (A498 renal),growth (MOLT-4 leukemia),growth (CCRF-CEM leukemia)
O=C(CCc1nnc2sc(-c3cc(O)c(O)c(O)c3)nn12)c1nc2ccccc2[nH]1,88.8%,93.5%,93.6,113,94.4,86.3%,84.1%,104,98.3%,110%,111%,96.7,107,83.2,117,106,100,75.2%,92.3%,
O=C(CCNC(=O)c1nc(-c2ccccc2)n(-c2ccc(Cl)cc2)n1)NO,104%,89.8%,99.1,102,96.1,89.6%,103%,100,98.5%,101%,91.7%,95.8,103,88.3,94.4,100,97.3,114%,98%,
C=C1CCC2(C#N)[C@H]3[C@H](CC[C@@H]2C)[C@@H](C)C[C@@H](CC(C)(C)NC(=O)CN2CCC2=O)[C@H]13 (some centres not stated),47.3%,75.6%,57.4,40.2,33.6,17.8%,27.4%,48.5,54.2%,73.9%,64.4%,52.6,57.1,47.3,81.4,65.6,,92.1%,,
CC[C@@H]1NC(=O)[C@H]([C@H](O)[C@H](C)C/C=C/c2ccc(CN3C(=O)CCCC3=O)cc2)N(C)C(=O)[C@H](C(C)C)N(C)C(=O)[C@H](CC(C)C)N(C)C(=O)[C@H](CC(C)C)N(C)C(=O)[C@@H](C)NC(=O)[C@H](C)NC(=O)[C@H](CC(C)C)N(C)C(=O)[C@H](C(C)C)NC(=O)[C@H](CC(C)C)N(C)C(=O)CN(C)C1=O,19.5%,-24.8% (active),56.7,60.7,60.2,37.3%,23.2%,59.4,1.01% (active),46.3%,38.2%,37.4,71.1,49.7,39.8,40.3,77.3,4.54% (active),21.8%,
CCCCCCCCCCOC(c1ccccc1)c1ccccc1,81.1%,66.7%,95.1,96,94.2,83.5%,104%,81.5,79.6%,96.2%,73.5%,90.4,102,75.6,85.1,88.8,,109%,84.5%,93.7%
COc1cc(-c2nn(-c3cccc(NC(=O)NCCNC(=O)c4ccccc4)c3)cc2-c2ccncc2)ccc1Cl,9.91% (active),5.63% (active),33.4,35.3,25.3,6.41% (active),-72.7% (active),21.9,2.52% (active),7.24% (active),-20.9% (active),34.2,25.2,13.6,36.3,12.2,,-3.29% (active),4.74% (active),7.68% (active)
